Source: PubChem BioAssay (Tox21)
Calls of active or inactive are those of the source. Unless noted, calls follow the shape of the dose curve; as a rule, active = well fitted curve in the direction sought with a large enough effect in the repeat runs; inconclusive = weak or mixed curves; inactive = no such curve, though single readings can be large; an effect the other way counts as inactive or inconclusive.

Assays:
[1] = qHTS assay to identify small molecule antagonists of the glucocorticoid receptor (GR) signaling pathway - cell viability counter screen (AID 720693); also: nearly all actives have a fitted effect of over 55% in size
[2] = qHTS assay for identifying genotoxic compounds that show differential cytotoxicity against isogenic chicken DT40 cell lines with known DNA damage response pathways - wild type cell line (AID 743012); also: nearly all actives have a fitted effect of over 60% in size; also: potency is read from the fitted curve at half-maximal effect
In short: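 Quantitative HTS on parental DT40 cells: 40 h compound treatment at 37 C/5% CO2, with viability then determined by CellTiter-Glo luminescence. Values serve as the DNA repair-proficient reference for differential cytotoxicity.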

[3] = qHTS assay for identifying genotoxic compounds that show differential cytotoxicity against isogenic chicken DT40 cell lines with known DNA damage response pathways - Rev3 mutant cell line (AID 743014); also: nearly all actives have a fitted effect of over 55% in size; also: potency is read from the fitted curve at half-maximal effect
[4] = qHTS assay to identify small molecule antagonists of the androgen receptor (AR) signaling pathway - cell viability counter screen (AID 743033; also: nearly all actives have a fitted effect of over 45% in size)
[5] = molecular target: Androgen receptor (Homo sapiens) (UniProt P10275); assay: qHTS assay to identify small molecule antagonists of the androgen receptor (AR) signaling pathway (AID 743035; active = well fitted inhibition curve with a large enough effect in the signal ratio in the repeat runs, not every such curve was filed as active; inconclusive = weak or mixed curves, or effect the other way; inactive = no such curve, though single readings can be large or run the other way; the % refers to the signal ratio; also: potency is read from the fitted curve at half-maximal effect)
Chain of Androgen receptor (Homo sapiens) (P10275 whole entry, looked up): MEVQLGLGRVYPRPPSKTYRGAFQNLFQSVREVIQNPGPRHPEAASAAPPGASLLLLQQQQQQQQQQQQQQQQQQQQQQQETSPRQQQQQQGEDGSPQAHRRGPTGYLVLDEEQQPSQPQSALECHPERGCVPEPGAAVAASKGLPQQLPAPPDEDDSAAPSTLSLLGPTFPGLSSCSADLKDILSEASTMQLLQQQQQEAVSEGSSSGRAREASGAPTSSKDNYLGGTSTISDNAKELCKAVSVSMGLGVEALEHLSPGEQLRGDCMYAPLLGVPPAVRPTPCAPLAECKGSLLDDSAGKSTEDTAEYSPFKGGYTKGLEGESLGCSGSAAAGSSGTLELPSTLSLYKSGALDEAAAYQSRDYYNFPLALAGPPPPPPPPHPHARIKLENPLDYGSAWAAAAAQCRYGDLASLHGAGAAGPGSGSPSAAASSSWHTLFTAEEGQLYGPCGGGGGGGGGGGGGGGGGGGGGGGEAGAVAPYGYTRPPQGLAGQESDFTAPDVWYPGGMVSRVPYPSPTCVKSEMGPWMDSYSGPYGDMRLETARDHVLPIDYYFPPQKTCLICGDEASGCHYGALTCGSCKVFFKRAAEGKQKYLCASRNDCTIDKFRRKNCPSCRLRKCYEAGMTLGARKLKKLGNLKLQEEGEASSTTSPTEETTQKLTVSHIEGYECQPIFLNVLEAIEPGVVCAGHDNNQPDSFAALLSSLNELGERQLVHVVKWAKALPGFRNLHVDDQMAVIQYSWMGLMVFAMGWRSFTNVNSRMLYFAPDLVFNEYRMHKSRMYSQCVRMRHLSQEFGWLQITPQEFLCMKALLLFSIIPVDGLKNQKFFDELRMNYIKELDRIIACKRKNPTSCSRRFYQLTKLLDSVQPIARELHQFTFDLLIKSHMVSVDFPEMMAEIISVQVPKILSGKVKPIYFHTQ
In short: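 Cell line: GeneBLAzer AR-UAS-bla GripTite (HEK293). Stimulus: R1881 added after compound. Exposure: 16 h, 37C, 5% CO2. Readout: LiveBLAzer B/G FRET fluorescence after 2 h at room temperature.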

[6] = molecular target: Androgen receptor (Homo sapiens) (UniProt P10275); assay: qHTS assay to identify small molecule agonists of the androgen receptor (AR) signaling pathway using the MDA cell line (AID 743040; also: nearly all actives have a fitted effect of over 20% in size; also: potency is read from the fitted curve at half-maximal effect)
In short: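 Luminescence from ONE-Glo, read after 30 min at room temperature, reflects MMTV-driven luciferase in MDA-kb2 cells (AR- and GR-responsive). Treatment lasted 16 h at 37C, 0% CO2.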

[7] = qHTS assay to identify small molecule antagonists of the androgen receptor (AR) signaling pathway using the MDA cell line - cell viability counter screen (AID 743041; also: nearly all actives have a fitted effect of over 45% in size)
In short: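 Viability counter screen run alongside the AR antagonist reporter: cells seeded 5 h before compound, R1881 added, 16 h incubation at 37C without CO2, fluorescent CellTiter-Fluor signal quantified.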

[8] = molecular target: Androgen receptor (Homo sapiens) (UniProt P10275); assay: qHTS assay to identify small molecule antagonists of the androgen receptor (AR) signaling pathway using the MDA cell line (AID 743042; also: nearly all actives have a fitted effect of over 55% in size)
In short: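 MDA-kb2 cells (human breast carcinoma, stably carrying an MMTV-luciferase reporter responsive to AR and GR) were plated at 3,000 cells/well and preincubated 5 hr at 37C, then given compound plus R1881 agonist for 16 h. ONE-Glo luminescence was read.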

[9] = qHTS assay to identify small molecule antagonists of the thyroid receptor (TR) signaling pathway - cell viability counter screen (AID 743064); also: nearly all actives have a fitted effect of over 50% in size
In short: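 GH3.TRE-Luc rat pituitary cells dosed after 4 hr plating, co-stimulated with T3 at 1 nM final, incubated 23.5 h at 37 C. Viability measured in the same wells by CellTiter-Fluor fluorescence after 30 min further at 37 C.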

[10] = qHTS assay to identify small molecule antagonists of the thyroid receptor (TR) signaling pathway (AID 743065); also: nearly all actives have a fitted effect of over 55% in size; also: potency is read from the fitted curve at half-maximal effect
In short: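 GH3.TRE-Luc rat pituitary cells carrying two TR response elements driving luciferase were plated for 4 h, given compound plus 1 nM T3 (final), and incubated 23.5 h at 37 C. ONE-Glo luminescence measured reporter inhibition; CellTiter-Fluor fluorescence tracked cytotoxicity.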

[11] = tested on: thyroid hormone receptor (rat, GH3 cells); assay: qHTS assay to identify small molecule agonists of the thyroid receptor (TR) signaling pathway (AID 743066; calls by dose curve)
[12] = molecular target: Estrogen receptor (Homo sapiens) (UniProt P03372); assay: qHTS assay to identify small molecule antagonists of the estrogen receptor alpha (ER-alpha) signaling pathway (AID 743069; active = well fitted curve in the direction sought with a large enough effect in the signal ratio in the repeat runs, not every such curve was filed as active; inconclusive = weak or mixed curves, or effect the other way; inactive = no such curve, though single readings can be large or run the other way; the % refers to the signal ratio)
Chain of Estrogen receptor (Homo sapiens) (P03372 whole entry, looked up): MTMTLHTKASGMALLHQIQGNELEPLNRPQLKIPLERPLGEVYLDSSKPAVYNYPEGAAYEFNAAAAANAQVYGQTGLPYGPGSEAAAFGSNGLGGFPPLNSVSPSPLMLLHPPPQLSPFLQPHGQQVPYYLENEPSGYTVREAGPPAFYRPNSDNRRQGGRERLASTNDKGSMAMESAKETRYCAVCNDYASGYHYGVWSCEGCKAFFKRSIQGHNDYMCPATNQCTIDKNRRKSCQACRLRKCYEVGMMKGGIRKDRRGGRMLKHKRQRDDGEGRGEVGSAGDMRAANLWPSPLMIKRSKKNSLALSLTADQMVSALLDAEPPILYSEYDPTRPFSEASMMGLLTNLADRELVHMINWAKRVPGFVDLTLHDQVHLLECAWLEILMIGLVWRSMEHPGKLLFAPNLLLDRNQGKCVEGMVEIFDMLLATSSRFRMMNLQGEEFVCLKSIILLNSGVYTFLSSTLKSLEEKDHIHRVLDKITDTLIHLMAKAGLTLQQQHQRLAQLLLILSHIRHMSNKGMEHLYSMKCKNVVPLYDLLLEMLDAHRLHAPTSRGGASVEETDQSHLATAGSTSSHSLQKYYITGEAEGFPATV
In short: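 Estradiol-stimulated ER-alpha-UAS-bla HEK293 cells, 18 hr compound exposure at 37C. LiveBLAzer B/G substrate, 2 hr RT, fluorescence read.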

[13] = qHTS assay to identify small molecule antagonists of the estrogen receptor alpha (ER-alpha) signaling pathway - cell viability counter screen (AID 743074; calls by dose curve;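 also: HEK293 cells carrying ER-alpha-UAS-bla reporter stimulated with 17beta-estradiol; nearly all actives have a fitted effect of over 45% in size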)
[14] = molecular target: Estrogen receptor (Homo sapiens) (UniProt P03372); assay: qHTS assay to identify small molecule agonists of the estrogen receptor alpha (ER-alpha) signaling pathway (AID 743075; calls by dose curve;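 also: HEK293 GripTite cells with ER-alpha and UAS-driven beta-lactamase reporter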; also: potency is read from the fitted curve at half-maximal effect)
[15] = molecular target: Estrogen receptor (Homo sapiens) (UniProt P03372); assay: qHTS assay to identify small molecule agonists of the estrogen receptor alpha (ER-alpha) signaling pathway using the BG1 cell line (AID 743079); settings: BG1Luc4E2 cells, ERE-luciferase agonist, 22 h; also: nearly all actives have a fitted effect of over 20% in size; also: potency is read from the fitted curve at half-maximal effect
[16] = qHTS assay to identify small molecule antagonists of the estrogen receptor alpha (ER-alpha) signaling pathway using the BG1 cell line (AID 743080; calls by dose curve;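 also: BG1 cells stimulated with 17beta-estradiol alongside compound; nearly all actives have a fitted effect of over 25% in size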)
In short: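 After 5 days in phenol-red-free 10% charcoal-stripped FBS medium, BG1-Luc-4E2 cells were seeded, left 24 h at 37 C, co-treated with compounds and 17beta-estradiol for 21.5 h, then assayed for viability and luciferase.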

[17] = qHTS assay to identify small molecule antagonists of the estrogen receptor alpha (ER-alpha) signaling pathway using the BG1 cell line - cell viability counter screen (AID 743081);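 also: compound given together with 17beta-estradiol as the ER stimulus; nearly all actives have a fitted effect of over 45% in size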
Aromatase (Homo sapiens) = Aromatase (Homo sapiens) (UniProt P11511); assay: qHTS assay to identify aromatase inhibitors (AID 743083); also: nearly all actives have a fitted effect of over 55% in size
Chain of Aromatase (Homo sapiens) (P11511 whole entry, looked up): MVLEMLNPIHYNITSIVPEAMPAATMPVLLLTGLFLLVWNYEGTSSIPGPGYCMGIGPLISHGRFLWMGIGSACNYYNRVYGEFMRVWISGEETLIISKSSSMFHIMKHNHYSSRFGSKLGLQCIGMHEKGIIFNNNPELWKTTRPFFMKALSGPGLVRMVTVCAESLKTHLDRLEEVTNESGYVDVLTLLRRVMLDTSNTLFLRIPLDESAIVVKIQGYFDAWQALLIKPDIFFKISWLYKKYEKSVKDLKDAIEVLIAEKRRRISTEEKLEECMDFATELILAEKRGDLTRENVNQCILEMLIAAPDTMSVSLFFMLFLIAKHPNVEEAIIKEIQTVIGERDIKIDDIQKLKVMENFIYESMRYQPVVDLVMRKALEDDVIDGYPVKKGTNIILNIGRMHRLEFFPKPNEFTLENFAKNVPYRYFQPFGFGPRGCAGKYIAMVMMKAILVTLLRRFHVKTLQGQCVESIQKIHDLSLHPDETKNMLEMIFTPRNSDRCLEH

[18] = qHTS assay for identifying genotoxic compounds that show differential cytotoxicity against isogenic chicken DT40 cell lines with known DNA damage response pathways - Rad54/Ku70 mutant cell line (AID 743015); also: nearly all actives have a fitted effect of over 60% in size; also: potency is read from the fitted curve at half-maximal effect
[19] = molecular target: Androgen receptor (Homo sapiens) (UniProt P10275); assay: qHTS assay to identify small molecule agonists of the androgen receptor (AR) signaling pathway (AID 743036; active = well fitted activation curve with a large enough effect in the signal ratio in the repeat runs, with a control signal flat, not every such curve was filed as active; inconclusive = weak or mixed curves, or effect the other way; inactive = no such curve, though single readings can be large or run the other way; the % refers to the signal ratio)
In short: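 AR-UAS-bla HEK293 cells, plated 4 h before dosing, were treated with compound for 16 h at 37C. beta-Lactamase reporter read after 2 h with LiveBLAzer B/G FRET substrate at room temperature.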
% is scaled to controls: 0 for no effect and ±100 for the full control effect.

CCC(=O)c1ccccc1
inactive: Potency [1] | Potency [2] | Potency [3] | Potency [4] | Potency [5] | Potency [6] | Potency [7] | outcome [8] | Potency [9] | Potency [10] | Potency [11] | Potency [12] | outcome [13] | Potency [14] | activation ([15]; at 70.3 µM (top of the series)) -1.07% | Potency [16] | Potency [17] | Potency (Aromatase (Homo sapiens))

BrCCCCCCBr
inactive: Potency [1] | Potency [2] | Potency [3] | Potency [4] | Potency [7] | Potency [9] | Potency [11] | Potency [12] | outcome [13] | Potency [14] | activation ([15]; at 70.3 µM (top of the series)) -3.68% | Potency [16] | Potency [17] | Potency (Aromatase (Homo sapiens))

CCSC(=O)N(CC)C1CCCCC1
inactive: Potency [1] | Potency [2] | Potency [3] | Potency [18] | Potency [7] | Potency [9] | Potency [10] | Potency [11] | Potency [12] | outcome [13] | Potency [14] | Potency [16] | Potency [17] | Potency (Aromatase (Homo sapiens))

CC1CCC(=O)O1 (stereo not drawn)
inactive: Potency [1] | Potency [2] | Potency [3] | Potency [4] | Potency [7] | Potency [9] | Potency [10] | Potency [11] | outcome [13] | Potency [17]

CCCCOC(=O)c1ccccc1N
inactive: Potency [1] | Potency [2] | Potency [3] | Potency [4] | Potency [7] | outcome [13] | Potency [17] | Potency (Aromatase (Homo sapiens))

CCC#N
inactive: Potency [1] | Potency [2] | Potency [3] | Potency [7] | Potency [9] | Potency [10] | Potency [11] | Potency [17]

C#C[C@]1(O)C=C[C@H]2[C@@H]3CCC4=CC(=O)CC[C@@H]4[C@H]3CC[C@@]21CC
active: Potency [2] 23.7 µM | Potency [3] 26.6 µM | Potency [5] 0.19 µM | Potency [6] 0.0133 µM | Potency [10] 11.9 µM | Potency [14] 0.535 µM [inconclusive] | Potency [15] 0.168 µM
inactive: Potency [1] | Potency [7] | outcome [8] | Potency [11] | outcome [13] | Potency [16] | Potency [17] | Potency (Aromatase (Homo sapiens))

ClCCOCOCCCl
inactive: Potency [1] | Potency [2] | Potency [3] | Potency [7] | Potency [9] | Potency [10] | Potency [11] | outcome [13] | Potency [17] | Potency (Aromatase (Homo sapiens))

CCCCCCI
inactive: Potency [1] | Potency [2] | Potency [3] | Potency [4] | Potency [5] | outcome [19] | Potency [6] | Potency [7] | outcome [8] | Potency [9] | Potency [10] | Potency [11] | Potency [12] | outcome [13] | Potency [14] | activation ([15]; at 70.3 µM (top of the series)) 1.45% | Potency [16] | Potency [17] | Potency (Aromatase (Homo sapiens))

CCOP(=S)(OCC)Oc1ncn(-c2ccccc2)n1
inactive: Potency [1] | Potency [4] | outcome [19] | Potency [6] | Potency [7] | outcome [8] | Potency [9] | Potency [10] | Potency [11] | outcome [13] | Potency [14] | Potency [16] | Potency [17] | Potency (Aromatase (Homo sapiens))
active: Potency [2] 61.1 µM | Potency [3] 34.4 µM | Potency [15] 54.5 µM

O=C(CCCN1CCC(n2c(=O)[nH]c3ccccc32)CC1)c1ccc(F)cc1
inactive: Potency [1] | Potency [5] | outcome [19] | Potency [6] | Potency [7] | outcome [8] | Potency [9] | Potency [10] | Potency [11] | Potency [12] | outcome [13] | Potency [14] | activation ([15]; at 32.5 µM (top of the series)) -6.79% | Potency [16] | Potency [17] | Potency (Aromatase (Homo sapiens))
active: Potency [2] 12.7 µM | Potency [18] 10.1 µM

CC(C)(C)OC(=O)c1ncn2c1[C@@H]1CCCN1C(=O)c1c(Br)cccc1-2
active: Potency [2] 26.6 µM
inactive: Potency [1] | Potency [4] | Potency [7] | Potency [9] | Potency [10] | Potency [11] | outcome [13] | Potency [17] | Potency (Aromatase (Homo sapiens))

CC(=O)Nc1cc([As](=O)(O)O)ccc1O
inactive: Potency [1] | Potency [2] | Potency [18] | Potency [7] | Potency [9] | Potency [10] | Potency [11] | Potency [12] | Potency [14] | activation ([15]; at 70.3 µM (top of the series)) 10% | Potency [17] | Potency (Aromatase (Homo sapiens))
